# Results: PubChem BioAssay AID886 (National Center for Advancing Translational Sciences (NCATS), 2007)
# Where “and” joins values, the source holds several entries; their conditions need not be identical. Equal entries are not always repeated. In all, about 73,000 compounds went through this assay and about 2,500 (3.4%) were called active. Not shown: some 7% with an inconclusive outcome. Calls follow the shape of the dose curve; as a rule, active = well fitted inhibition curve with a large enough effect; inconclusive = small, poorly fitted or top-dose-only effect; inactive = no such curve, though single readings can be large or run the other way. The entries come from a sample that favours actives as a whole.
# Target: 3-hydroxyacyl-CoA dehydrogenase type-2 (Homo sapiens) (UniProt Q99714)
# Test: qHTS Assay for Inhibitors of HADH2 (Hydroxyacyl-Coenzyme A Dehydrogenase, Type II); also: nearly all actives have a fitted effect of over 60% in size
# Conditions: recombinant HADH2, NADH fluorescence, beta-hydroxybutyryl-CoA; series mostly up to 57.1 µM; activity change, negative = inhibition: at the top concentration
# Excerpt: Assay Overview: NIH Molecular Libraries Screening Centers Network [MLSCN] NIH Chemical Genomics Center [NCGC] Structural Genomics Consortium [SGC] Grant Number: None HADH2: Hydroxyacyl-Coenzyme A dehydrogenase, type II, was supplied by researchers at the Structural Genomics Consortium, Oxford University lab (PI Udo Oppermann). The mitochondrial enzyme 17-hydroxysteroid dehydrogenase type 10 (HSD17-10) previously classified as type II hydroxyacyl-CoA dehydrogenase (HADH2) catalyzes the NAD+ dependent oxidation of a variety of substrates including acyl-CoAs, androgens and neurosteroids as well as bile acids(Shafqat N, Marschall HU, Filling C, et al. Biochemical Journal. 2003;376(Pt 1):49-60). The role in neurodegeneration by binding to amyloid-peptide led to its identification (Oppermann UC, et al FEBS Letters. 1999;451(3):238-242 and Yan SD, et al. Nature. 1997;389(6652):689-695), and mutations in its gene appear to be causative for 2-methyl-3-hydroxybutyryl-CoA dehydrogenase deficiency (Ofman R, et al. American Journal of Human Genetics. 2003;72(5):1300-1307). The enzyme was produced by E.coli fermentation as His-tagged recombinant for the purpose of X-ray structure determination, and had been mass-spectrometry characterized. Inhibition of HADH2 activity was screened by utilizing beta-hydroxybutyryl coenzyme A as an electron donor and NAD+ as an electron acceptor/cofactor. An increase in the fluorescence intensity due to conversion of NAD+ to NADH was used to measure the enzyme activity.
# Assay Protocol: Buffer: 100 mM Tris-HCl pH 9.0, containing 0.01 % Tween-20. Reagents/Controls: Buffer in columns 3 and 4 as negative control (no enzyme). Substrate/cofactor solution: 1 mM NAD+ and 90 uM beta-hydroxybutyryl coenzyme A (Sigma-Aldrich, St. Louis, MO) final concentrations dispensed throughout the plate. Enzyme: 20 nM HADH2 final concentration in columns 1, 2, 5-48. Column 1 is neutral (100% activity). Column 2 contained titration of apomorphine (Sigma-Aldrich, A 4393, PubChem CID 2215, top concentration 500 uM, then 1:2 dilution in duplicate) Assay Steps: Three uL of enzyme were dispensed to 1536-well Greiner black solid bottom plates. Compounds and controls (23 nL) were transferred via Kalypsys PinTool. The plates were incubated for 15 min at room temperature, and then 1 uL of substrate/cofactor solution was added to start the reaction. The plates were immediately transferred to and read every 30 seconds for 4 min on ViewLux High-throughput CCD imager (Perkin-Elmer) using 360 nm excitation and 450 nm emission fluorescence protocol. The fluorescence intensity difference between the last and the first time points was used to compute reaction progress.
# % is scaled to controls: 0 for no effect and ±100 for the full control effect; potency is read from the fitted curve at half-maximal effect.
# Sequence of 3-hydroxyacyl-CoA dehydrogenase type-2 (Homo sapiens) (Q99714 whole entry, looked up): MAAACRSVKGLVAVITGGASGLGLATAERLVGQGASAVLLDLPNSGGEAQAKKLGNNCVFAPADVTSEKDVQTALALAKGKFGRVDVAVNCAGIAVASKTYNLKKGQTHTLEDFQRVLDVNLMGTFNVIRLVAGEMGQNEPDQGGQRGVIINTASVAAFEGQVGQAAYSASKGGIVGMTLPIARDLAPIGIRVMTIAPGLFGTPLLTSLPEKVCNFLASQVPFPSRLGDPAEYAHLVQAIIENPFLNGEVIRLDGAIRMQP
# Sequence of 3-hydroxyacyl-CoA dehydrogenase type-2 (Homo sapiens) (Q99714 whole entry, looked up): as above
SMILES,Potency,"activity change, negative = inhibition"
COC(=O)N(c1ccc(OC)cc1)P1(=S)OCCC(C)O1 (stereo not given),1 µM (active),
CC[C@]1(O)C(=O)OCc2c1cc1n(c2=O)Cc2cc3ccccc3nc2-1,,-8.11% (inactive)
CCCCN1C2CCC1CC(OC(c1ccc(F)cc1)c1ccc(F)cc1)C2 (stereo not given),,3.59% (inactive)
ClCCBr,,-7.21% (inactive)
O=[N+]([O-])c1ccc(Cl)c(Cl)c1,31.6 µM (active),
CC(C)(c1ccccc1)c1ccc(O)cc1,,-14.8% (inactive)
COc1ccc(CN2CCN(c3ccccc3F)CC2)c(OC)c1,,-2.55% [at 11.4 µM] (inactive)
O=C1C2(Cl)C3(Cl)C4(Cl)C(Cl)(Cl)C5(Cl)C3(Cl)C1(Cl)C5(Cl)C24Cl (stereo not given),inactive,
Cc1cc(-c2ccc(N)c(C)c2)ccc1N,,-17.4% (inactive)
ClC(Cl)(Cl)c1ccccc1,inactive,
Clc1ccccc1,,-7.99% (inactive)
O=C(O)C(=O)Cc1ccc2c(c1)OCO2,,-12.9% [at 11.4 µM] (inactive)
CC(=O)O[C@H]1CC[C@@]2(C)[C@@H](CC[C@H]3[C@H]2CC(=O)[C@]2(C)[C@@H]3C[C@@H](N3CC3)[C@H]2C(C)=O)C1,,16.9% [at 11.4 µM] (inactive)
c1ccc(CN2CC[C@@]3(CCCNC3)C2)cc1,,-3.09% (inactive)
BrC1C(Br)C(Br)C(Br)C(Br)C1Br (stereo not given),25.1 µM (active),
NCC[Se][Se]CCN,,1.13% [at 11.4 µM] (inactive)
NC[C@H](O)c1ccc(O)cc1,inactive,
N[C@H](Cc1o[nH]c(=O)c1Cl)C(=O)O,,-1.53% (inactive)
Fc1ccc(C(OCCN2CCN(C/C=C\c3ccccc3)CC2)c2ccc(F)cc2)cc1,,-4.71% (inactive)
CC(=O)c1c(O)c(C)c(O)c(Cc2c(O)c3c(c(C(=O)/C=C\c4ccccc4)c2O)OC(C)(C)C=C3)c1O,12.6 µM (active) and 1 µM (active),
C[C@@]12CC[C@H]3[C@@H](CC[C@]4(O)C[C@H](O)CC[C@@]34C=O)[C@]1(O)CC[C@@H]2C1=CC(=O)OC1,,-3.49% [at 25.6 µM] (inactive)
Clc1ccc([C@@H]2C[C@H]3CC[C@@H]2N3)cn1,,-0.0351% (inactive)
CC(C)(O/N=C(\C(=O)N[C@@H]1C(=O)N2C(C(=O)[O-])=C(C[n+]3ccccc3)CS[C@@H]12)c1csc(N)n1)C(=O)O,7.94 µM (active),
Nc1ccc(Cc2ccc(N)c(Cl)c2)cc1Cl,,-16.3% (inactive)
C[C@H](Br)C(=O)N[C@H](CO)C(=O)O,,-0.293% [at 11.4 µM] (inactive)
CCOC(=O)c1c(-c2ccccc2)oc2ccc(OC(=O)N(C)C)cc12,7.94 µM (active),
C/C(=C\C=C/[C@@H](C)C(=O)O)[C@H]1CN[C@H](C(=O)O)[C@@H]1CC(=O)O,,1.54% (inactive)
CC(Cl)Cl,,-6.68% (inactive)
Nc1ccc([N+](=O)[O-])cc1,,-6.3% (inactive)
Cc1cccc([C@H](C)c2cnc[nH]2)c1C,,0.0117% (inactive)
